High-throughput results as filed in PubChem.
Hits are enriched below; roughly 3.1% of the tested compounds scored in any of these assays.
Wnt bcat act – Wnt/beta-catenin pathway activation; Wnt/beta-catenin reporter cell assay, activator, plate reader; activation, % at 9.35 µM; 1.2% of 300,000 active; AID 743398; in the data active = activation above about 30%, passing the limit was not always enough; inconclusive = no clear call, values can overlap the other calls;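 also: 0% = neutral control wells and 100% = positive control wells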
MITF act – MITF TRPM1 promoter activation in melanoma cells. SK-MEL-5 TRPM1-promoter luciferase, 24 h; % of positive control, neutral wells = 0. activation, % at 12.5 µM. 0.75% of 300,000 active. AID 588334;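 active = mean activation of at least 80% with every replicate also reaching 80%; inconclusive = mean reaches 80% but some replicate falls short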;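 also: 0% = neutral control wells and 100% = parthenolide positive control wells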
esBAF inh – inhibitors of esBAF chromatin remodeling in mouse ES cells | AID 602393 | 2% of 350,000 active | reporter increase, % at 12.5 µM | Bmi1-luciferase knock-in reporter, 24 h; 100% = twice the neutral-well signal; in the data active = activation above about 40%; inconclusive = no clear call, values can overlap the other calls;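 also: 0% = median of the plate's neutral control wells and 100% = double that signal; a rise in the Bmi1 reporter signal indicates esBAF inhibition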
Statin myotox sup – suppression of simvastatin myotoxicity. C2C12 myotubes + simvastatin, ATP luminescence, 48 h; scaled: DMSO 0, geranylgeraniol control 100. rescue of ATP level, % at 7.49 µM. 0.78% of 330,000 active;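 active = mean ATP rescue above about 67%, or every replicate alone reaching that limit, limit read from the data, passing the limit was not always enough; inconclusive = no clear call, values can overlap the other calls; inactive = mean under the limit and some replicate under it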;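 also: myotubes were challenged with 10 µM simvastatin during compound exposure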
Rtt109 Vps75 – C. albicans Rtt109 histone acetyltransferase inhibition | Q5AAJ8 | AID 540336 | 0.16% of 330,000 active | inhibition, % at 34.9 µM | purified Rtt109/Vps75, ThioGlo CoA-SH fluorescence, 4 h;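 active = inhibition of at least 50% in every replicate; inconclusive = best replicate reaches 50% inhibition but some replicates fall short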
Target sequence (Q5AAJ8 whole entry, looked up): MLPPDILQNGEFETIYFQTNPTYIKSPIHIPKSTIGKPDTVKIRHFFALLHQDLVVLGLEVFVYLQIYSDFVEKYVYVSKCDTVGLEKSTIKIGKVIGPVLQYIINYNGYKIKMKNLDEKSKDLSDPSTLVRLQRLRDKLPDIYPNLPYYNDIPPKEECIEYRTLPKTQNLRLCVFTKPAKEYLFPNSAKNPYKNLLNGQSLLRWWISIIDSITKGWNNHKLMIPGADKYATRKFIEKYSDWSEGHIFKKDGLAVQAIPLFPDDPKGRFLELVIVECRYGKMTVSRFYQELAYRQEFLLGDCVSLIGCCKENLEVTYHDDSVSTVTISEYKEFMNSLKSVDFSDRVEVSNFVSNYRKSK
An asterisk follows results filed as active; ? = inconclusive; . = no result given.

SMILES	Wnt bcat act	MITF act	esBAF inh	Statin myotox sup	Rtt109 Vps75
CCOC(=O)c1[nH]c2ccc(Br)cc2c1NC(=O)CCN1CCN(C(=O)OCC)CC1	-1	-2	11	104*	1
COc1ccc(NC(=O)NC(=O)c2ccccc2)cc1	52*	.	37	1	6
Cc1ccc(S(=O)(=O)Nc2ccc3c(c2)CC(=O)N([C@@H](C)CO)C[C@H](C)[C@H](CN(C)S(=O)(=O)c2cccs2)O3)cc1	.	.	4	?	.
CO[C@H]1CN(C)C(=O)c2ccc(NC(=O)c3ccccc3)cc2OC[C@H](C)N(CC2CC2)C[C@H]1C	.	.	-5	-1	.
CN1CCN(C(=O)C[C@@H]2CC[C@@H]3[C@H](COC[C@H](O)CN3S(=O)(=O)c3cccc(Cl)c3)O2)CC1	.	.	-1	-4	.
O=C(C1CC1)N1CCN(c2nc3ccccc3s2)CC1	31*	87*	46*	6	-6
CCOC(=O)N1CCN(C(=O)c2cc(COc3cccc(C(F)(F)F)c3)on2)CC1	21	38	.	.	2
C[C@H](CO)N1C[C@H](C)[C@H](CN(C)S(=O)(=O)c2cn(C)cn2)Oc2ccc(NS(=O)(=O)c3cn(C)cn3)cc2C1=O	.	.	-4	-23	.
CCNC(=O)Nc1ccc2c(c1)C(=O)N(C)[C@@H]1CC[C@@H](CC(=O)NCC3CCCCC3)O[C@@H]1CO2	.	.	-3	-12	.
c1ccc(Nc2ccnc(Nc3ccccc3)n2)cc1	71*	65	45*	-18	7
O=C(c1ccc(-c2ccccc2Cl)o1)N1CCCCCCC1	40*	?	54*	-1	-19
COc1ccccc1NC(=O)N1C[C@@H]2[C@H](c3ccccc31)[C@H](CO)N2C(=O)C1CC1	.	.	-2	-13	.
O=c1[nH]c2c(s1)C=Nc1ccccc1N2	?	-13	54*	14	-1
CCn1c(SCC(=O)NCc2ccc3c(c2)OCO3)nc2c(c1=O)SCC2	31*	-13	-4	-6	-9
C[C@H]1CN([C@@H](C)CO)C(=O)c2cc(NC(=O)Nc3cccc4ccccc34)ccc2O[C@H]1CN(C)Cc1ccc(C(=O)Nc2ccccc2N)cc1	.	.	-10	202*	.
Cc1ccc(NC(=O)c2ccc(CSc3ccccn3)cc2)cc1	.	20	50*	-65	12
CCOc1ccccc1Nc1nc(N)nc(Cl)c1CC	0	4	.	107*	1
C[C@@H]1CN([C@@H](C)CO)S(=O)(=O)c2ccc(-c3ccccc3)cc2O[C@@H]1CN(C)C(=O)C1CC1	.	.	-1	11	.
Oc1ccc(N=Cc2ccc(OCc3ccccc3)cc2)cc1	15	-35	48*	14	7
Clc1ccc(Cn2nnc(-c3ccc(CN4CCOCC4)cc3)n2)cc1	-10	.	52*	3	8
Cc1cccc(NC(=O)CSc2nnc(-c3ccccc3C)o2)c1	.	80	44*	5	0
C(=NOCCc1ccccc1)c1ccncc1	0	91*	49*	0	5
COc1ccc2c(c1OC)C(=O)N1c3ccccc3COC21 (stereo not given)	.	?	34	-10	-22
CCN(CC)c1ccc(/C=N\NC(N)=O)cc1	2	-3	.	.	-5
Cc1ccc(N=Cc2cccc(O)c2O)c(C)c1	13	.	0	26	8
SMILES	Wnt bcat act	MITF act	esBAF inh	Statin myotox sup	Rtt109 Vps75
O=C(Nc1cccc(Cl)c1N1CCOCC1)c1ccc([N+](=O)[O-])o1	5	-55	-3	97*	-3
Cc1cc(=O)oc2cc(NC(=O)c3ccc(OC(F)F)cc3)ccc12	11	86*	57*	-57	-3
O=C(Nc1ccc2ccccc2n1)c1ccccc1Br	35*	26	52*	7	-5
Cc1noc(C)c1NC(=O)Nc1ccc2c(c1)C(=O)N([C@H](C)CO)C[C@@H](C)[C@H](CN(C)C(=O)Nc1ccccc1)O2	.	.	-2	.	.
CC=Cc1ccc2n(c1=O)C[C@H]1[C@H](CO)[C@@H](C(=O)NCc3ccccc3F)N(CCC)[C@@H]21 (mixture of isomers)	.	.	1	18	.
CO[C@H]1CN(C)C(=O)c2ccc(NS(=O)(=O)c3ccccc3)cc2OC[C@@H](C)N(Cc2cccnc2)C[C@H]1C	.	.	-7	4	.
C[C@H](CO)N1C[C@H](C)[C@@H](CN(C)Cc2ccc(-c3ccccc3)cc2)Oc2ccc(NS(=O)(=O)c3ccc(Cl)cc3)cc2CC1=O	.	.	3	47	.
C[C@@H]1CN([C@@H](C)CO)C(=O)c2cc(NC(=O)CCCN(C)C)ccc2O[C@@H](C)CCCCO[C@@H]1CN(C)C	.	.	-9	3	.
COc1cccc(C(=O)Nc2ccc(C(=O)O)cc2)c1	.	6	-4	-4	11
O=C(N[C@@H]1CC[C@H](CCNS(=O)(=O)c2ccc(F)cc2)O[C@@H]1CO)C1CCOCC1	.	.	-2	0	.
CCOC(=O)c1ccc(NC(=O)c2ccco2)cc1	21	75	72*	-16	-26
CCOC(=O)c1sc(=NC(=O)c2cccc(OC)c2)n(C)c1C	33*	?	?	-25	.
CCOC(=O)c1sc(=S)n(-c2ccc(Cl)cc2)c1SC	-1	-7	-3	105*	-2
C[C@@H]1CN([C@@H](C)CO)C(=O)Cc2cc(NC(=O)Nc3ccc(C(F)(F)F)cc3)ccc2O[C@H]1CN(C)C(=O)Nc1ccccc1	.	.	7	34	.
CCOC(=O)Cn1cnc2c(sc3nc(C)cc(C)c32)c1=O	38*	.	35	7	-1
CCOC(=O)N1CCN(S(=O)(=O)c2cc(Br)cc3c2N(C(C)=O)C(C)C3)CC1 (stereo not given)	.	7	-5	19	-2
CC(C)CC#Cc1ccc2c(c1)O[C@@H](CN(C)C(=O)C1CCCCC1)[C@H](C)CN([C@H](C)CO)S2(=O)=O	.	.	0	-30	.
Cc1cccc(-c2nc3cc([N+](=O)[O-])ccc3o2)c1	28	91*	57*	0	6
C/C(=N\Nc1cccc2cccnc12)c1ccc[nH]1	42*	48	47*	-14	2
CCCC(=O)Nc1ccc(C(=O)COC(=O)C2=COCCO2)cc1	11	16	.	.	-5
CCCNC(=O)C[C@H]1CC[C@@H]2[C@H](COc3ccc(NC(=O)C4CCCC4)cc3C(=O)N2C)O1	.	.	2	-6	.
C[C@@H]1CCCCO[C@@H](CN(C)Cc2ccc(C(F)(F)F)cc2)[C@@H](C)CN([C@@H](C)CO)C(=O)c2cc(NC(=O)Nc3cccc4ccccc34)ccc2O1	.	.	4	.	.
CNC[C@@H]1OCCCC[C@H](C)Oc2ccc(NC(=O)Nc3ccc4c(c3)OCO4)cc2C(=O)N([C@H](C)CO)C[C@H]1C	.	.	-1	15	.
N/C(=N\OC(=O)COc1ccccc1)c1cccnc1	29	104*	.	.	1
CN1C(=O)c2cc(NC(=O)c3cccs3)ccc2OC[C@@H]2O[C@@H](CC(=O)N3CCOCC3)CC[C@@H]21	.	.	2	-10	.
SMILES	Wnt bcat act	MITF act	esBAF inh	Statin myotox sup	Rtt109 Vps75
Cc1ccnc(NC(=O)Nc2cccc(F)c2)n1	80*	28	13	-3	29
COc1ccc(OCCSc2ncccn2)cc1	.	38	?	-4	8
CCN1[C@@H]2c3ccc(/C=C/c4ccccc4)c(=O)n3C[C@H]1[C@H](CO)[C@H]2C(=O)N1CCOCC1	.	.	-3	9	.
O=C(Nc1cccc(-c2nc3ccccc3s2)c1)c1cc(-n2cnnc2)ccc1Cl	.	38	82*	-1	-2
COc1cc2c(cc1OC)CN(c1ccc3ccccc3n1)CC2	7	53	?	3	-123
COc1ccc(C2N=C(c3ccccc3)NO2)cc1OC (stereo not given)	1	68	52*	3	16
